Bioassay records as filed in PubChem BioAssay.
Shown are actives, neighbours in structure and some others; about 11% of the full set was active somewhere.
HEK cytotox = cytotoxic compounds in HEK 293 cells | hit rate 6.6% among 94,000 | HEK 293 viability, ATP luminescence (CellTiter-Glo), 48-72 h | Potency, µM (titrated, usually from 115 µM), usual class: inhibitors; note: nearly all actives have a fitted effect of over 60% in size
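HEK 293 seeded at 250 cells/well receive compound via pintool. After 48 or 72 hr at 37 degree Celsius, 5% CO2 and 95% humidity, CellTiter-Glo is dispensed and luminescence read following 10 min at room temperature.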
NIH3T3 tox = cytotoxic compounds in NIH 3T3 cells; hit rate 4.3% among 94,000; Potency, µM (series often up to 96.7 µM), hits mostly inhibitors; AID 1345082; NIH 3T3 viability, CellTiter-Glo ATP luminescence, 48-72 h; note: nearly all actives have a fitted effect of over 55% in size
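Cytotoxicity is measured as loss of cellular ATP: NIH 3T3 cells (400/well) are exposed to compound for 48 or 72 hr at 37 °C, then CellTiter-Glo luminescence is imaged after 10 min at room temperature.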
NPR1 antag = human Npr1 receptor antagonism; Potency, µM (titrated, usually from 46.3 µM), actives largely listed as inhibitors; P16066; hit rate 1.6% among 76,000; AID 1347048; HEK293 hNpr1 GloSensor cGMP, ANP-stimulated luminescence; calls by dose curve; note: nearly all actives have a fitted effect of over 60% in size
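Compound pre-incubated 30 min at room temperature on GloSensor-loaded HEK293 cells stably carrying hNpr1 and the pGS-40F cGMP biosensor. Stimulation uses hNppA at 0.1 nM final; luminescence is taken at baseline and 20 min post-agonist.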
FLuc inh = inhibitors of firefly (Photinus pyralis) luciferase; P08659; purified P. pyralis luciferase, luminescence, biochemical; Potency, µM (doses to about 115 µM), most hits filed as inhibitors; hit rate 2.5% among 76,000; AID 1347043; note: nearly all actives have a fitted effect of over 65% in size
Target sequence (P08659 whole entry, looked up): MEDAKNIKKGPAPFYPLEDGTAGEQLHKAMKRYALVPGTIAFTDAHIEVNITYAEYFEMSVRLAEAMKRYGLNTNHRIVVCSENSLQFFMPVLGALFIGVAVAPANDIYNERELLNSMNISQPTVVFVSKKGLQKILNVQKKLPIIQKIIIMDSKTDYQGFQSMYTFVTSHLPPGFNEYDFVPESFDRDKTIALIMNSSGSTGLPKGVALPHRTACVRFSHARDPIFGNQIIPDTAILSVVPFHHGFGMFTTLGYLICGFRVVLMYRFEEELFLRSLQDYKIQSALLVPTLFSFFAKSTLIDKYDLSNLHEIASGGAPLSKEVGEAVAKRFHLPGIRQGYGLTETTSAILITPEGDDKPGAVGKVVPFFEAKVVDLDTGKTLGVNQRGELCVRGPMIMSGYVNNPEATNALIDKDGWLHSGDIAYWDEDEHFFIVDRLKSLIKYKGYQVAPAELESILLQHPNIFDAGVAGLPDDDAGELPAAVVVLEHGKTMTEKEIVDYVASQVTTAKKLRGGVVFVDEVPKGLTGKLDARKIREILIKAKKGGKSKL
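Cell-free enzyme assay, 10nM P. pyralis luciferase, luciferin and ATP each at 10uM. Inhibition profiled over a 6-point titration, read as luminescence.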
A number is an active result; – = inactive; ? = inconclusive; · = not tested or not shown; ! = a repeat was not active. Unless noted, calls come from the whole dose curve; as a rule, active = well fitted curve in the direction sought with a large enough effect; inconclusive = small, poorly fitted or top-dose-only effect, or another doubt; inactive = no such curve, though single readings can be large; an effect the other way counts as inactive or inconclusive.

SMILES	HEK cytotox	NIH3T3 tox	NPR1 antag	FLuc inh
Cc1ccc(CN(C)Cc2ccccc2C(F)(F)F)cc1	–	–	–	–
CCOCCOC1CCN(C(=O)c2cc(-c3cccc(OC)c3)n[nH]2)CC1	–	–	–	25.1µM
CC(=O)Nc1ccc(CN2C(=O)OC3(CCN(Cc4ccc(C(C)C)cc4)CC3)C2(C)c2ccccc2)cc1 (stereo not given)	?	35µM	–	–
COc1ccc(C(=O)N[C@H]2C[C@@H](Cc3cc(CN(C)C)on3)C2(C)C)cc1	–	–	–	–
COc1ccc(-n2nc(C)c([C@@H]3C=C[C@@H](NCc4ccc(N(C)C)cc4)C3)c2C)cc1	?	?	?	22.4µM
COc1ccc(CNC(=O)CNC(=O)c2cccc(-c3ccsc3)c2)cc1	?	–	·	·
COc1ccc(-c2nc(-c3c(C)noc3C)cc3c2cc(C)n3CCN(C)C)cn1	79.4µM	?	–	–
N#Cc1cccc(-c2c(C(=O)NCCc3ccccc3F)nc3sccn23)c1	?	–	·	·
COc1ccccc1CN1CCNc2cc(-c3ccccc3)ncc2C1	?	?	–	?
Cc1ccc(NC(=O)c2cc(NC(=O)C3CC3)cc3nc(C)ccc23)cc1	?	?	–	–
COC1CCCN(c2cc(-c3ccsc3)nc3c(C)noc23)C1 (stereo not given)	?	?	–	–
CC1(C)C(=O)N(CC2CCOCC2)[C@H]2CN(Cc3cccs3)C[C@@H]2[S+]1(=O)[O-]	–	79.4µM	–	–
Cc1ccc(C2Cn3nnc(-c4nc(-c5cccnc5)no4)c3CO2)c(C)c1 (stereo not given)	?	15.8µM	–	–
Cc1nnc2ccc(N3CCC(NC(=O)c4ccc(F)cc4)C3)nn12 (stereo not given)	–	–	·	·
CC(C)(C)c1nnc2ccc(C(=O)NCc3cccnc3)cn12	–	–	·	·
CN(Cc1ccc(C2CCCCO2)s1)CC1CCN(CCc2ccc(F)cc2)CC1 (stereo not given)	44.7µM	?	–	–
Cc1ccccc1CN1CCC2(CC1)OC(=O)N(Cc1ccc(O)cc1)C2(C)c1ccccc1 (stereo not given)	35.5µM	31.6µM	–	–
Cc1nn(CC(=O)N2CCCCCC2)c(=O)c2nc(-c3ccccc3)sc12	?	–	–	–
CCc1ccc(N2CC(c3noc(-c4ccc(OC)cc4OC)n3)CC2=O)cc1 (stereo not given)	?	?	–	–
O=C1c2cnc(-c3cc(F)cc(F)c3)nc2OCCN1Cc1ccccc1	?	?	–	45µM
O=C(Nc1cccc(-c2nnc3n2CCCC3)c1)c1ccc(F)c(F)c1	?	–	–	–
CCOC(=O)c1ccc(NC(=O)Cn2c(N3CCc4ccccc4C3)nc(C)cc2=O)cc1	31.6µM	31.6µM	–	–
CCOC(=O)N1CC(CN2C(=O)c3c(c(C)nn3-c3ccccc3)C2C2CC2)C1 (stereo not given)	35.5µM	39.8µM	·	·
O=C(CNC(=O)c1ccc(-c2cnc3ccccc3c2)cc1)NCc1ccc(F)cc1	?	–	·	·
OC[C@@H]1CNC[C@H]1C1CCN(Cc2ccc(F)c(Br)c2)CC1	?	35µM	–	–
SMILES	HEK cytotox	NIH3T3 tox	NPR1 antag	FLuc inh
COCCn1cnc2ccc(Nc3ccc(C(F)(F)F)cc3)nc2c1=O	?	?	–	–
CCN1CCN(C[C@@H]2CN(Cc3ccccc3OC(F)F)C[C@@H]2CO)CC1	–	–	–	–
COc1ccc(CN2CCNc3cc(Nc4ccccc4)ncc3C2)cc1O	100µM	79.4µM	–	–
COc1ccc(NC(=O)O[C@@H]2CO[C@H]3[C@@H]2OC[C@@H]3NCc2ccc(-c3ccccc3)cc2)cc1	35.5µM	?	5.62µM	?
O=C1[C@@H]2C[C@@H](CN2Cc2ccc(F)c(F)c2)Oc2ccccc2N1Cc1ccccn1	?	?	–	–
O=C(Cn1nc2c(cc1=O)CCCC2)N1CCN(Cc2ccccc2Cl)CC1	?	28µM	–	–
CS(=O)(=O)NC1CCN(c2ccc3nnc(C4CC4)n3n2)CC1	–	–	·	·
CNC(=O)c1cccc(-c2cnc(Nc3cccc(F)c3)c3c2CCO3)c1	?	?	–	22µM
COc1cccc(-c2ccc(C(=O)N3CCC(NC(=O)c4ccccc4)CC3)cc2)c1	44.7µM	?	·	·
C#CCNC(=O)c1cn2cc(-c3ccc(OC)cc3)sc2n1	–	–	·	·
O=c1n(-c2ccc(C(F)(F)F)cc2)nc2n1CCN(CC1CC1)C2	?	–	·	·
CC1(C)[C@H](Cc2cc(CN3CCCCC3)on2)C[C@@H]1NCc1ccccn1	?	112µM	–	–
CCC1Oc2ccc(NC(=O)c3ccccc3)cc2CN(Cc2cc(F)cc(F)c2)C1=O (stereo not given)	14µM	?	–	–
C=CCOC(=O)C1=C(C)N=C2SC=C(CC(=O)NCC3CC3)N2C1c1cccc(OC)c1OC (stereo not given)	?	–	–	–
Cc1noc(-c2ccc(OC3CN(C(=O)c4cccc5[nH]ccc45)C3)cc2)n1	?	?	?	35µM
CCOc1ccccc1CN1CCC2(CCN(C(=O)Cc3ccc(F)cc3)CC2)Oc2ccccc21	35µM	?	–	–
Cc1noc(C)c1[S+](=O)([O-])NC1CCN(Cc2cccc(-c3cccs3)c2)CC1	22µM!	40µM!	·	·
Cc1cccc(C(=O)Nc2cccc(-c3ccc(N4CCN(C)CC4)nn3)c2)c1	?	40µM	–	32µM
CCCN(C)c1nccnc1OC1CCN(C(=O)C(CC)CC)C1 (stereo not given)	?	?	–	32µM
CC(C)Cn1c(=O)c(C(=O)N2CCN(C(=O)c3ccccc3F)CC2)nc2cccnc21	–	–	·	·
O=C(Nc1ccccc1F)N1CCCN(CCn2nc3n(c2=O)CCCC3)CC1	–	–	·	·
C=CCOC(=O)C1=C(C)N=C2SC=C(CC(=O)NCC(C)C)N2C1c1ccccc1Cl (stereo not given)	?	–	?	–
O=C(NC[C@H]1O[C@H](Cc2cc(-c3ccc(F)cc3)on2)CC[C@@H]1O)c1ccccc1F	–	–	?	22.4µM
CC(C)(C)C(=O)NCCNC(=O)c1cccc(-c2ccc(C(F)(F)F)cc2)c1	25µM	45µM	·	·
COc1ccc(C(=O)N2CCN(C(=O)c3nc4cccnc4n(CCc4ccccc4)c3=O)CC2)cc1	?	–	·	·
SMILES	HEK cytotox	NIH3T3 tox	NPR1 antag	FLuc inh
COc1ccc(-c2ccc3ncc(Nc4cc(F)ccc4OC)n3n2)cn1	?	–	–	–
Cn1ncc2c(C(=O)NCc3ccc(F)cc3)cc(-c3ccc(Cl)nc3)nc21	39.8µM	?	·	·
CCC(CC)C(=O)N1CCC2(CC1)CC(N(Cc1ccc(F)cc1)C1CC1)CCO2 (stereo not given)	40µM	?	–	–
N#Cc1ccc2nc([C@H]3CCN(Cc4ccc(F)c(F)c4)C3)[nH]c2c1	?	31.6µM	–	–
COc1ccc2nc([C@H]3CCN(Cc4cccc(C#N)c4)C3)[nH]c2c1	39.8µM	31.6µM	–	–
COc1ccc(-c2noc([C@@H]3C[C@H](NS(=O)(=O)c4ccc(F)cc4)CN3C)n2)cc1	?	?	–	18µM
